What all share (assay): NCI-60 one-dose screen, 48 h (100 = growth as untreated, 0 = no growth, -100 = all killed)
Common to all, as to details: 10 µM unless noted

Assay [1] concerns HCT-15 colon.
Assay [2] relates to HT29 colon.
Assay [3] concerns SNB-75 CNS.
Assay [4] relates to SNB-19 CNS.
In assay [5] the test system is U251 CNS.
The test system of assay [6] is PC-3 prostate.
In assay [7] the test system is SK-MEL-5 melanoma.
The test system of assay [8] is UACC-62 melanoma.
Assay [9] relates to LOX IMVI melanoma.
Assay [10] concerns SK-MEL-28 melanoma.

Compounds without any hit were thinned out: in the full panel of roughly 83,000, 20% have a hit.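 Treatment: one concentration, 48 hours, 96-well format. Scoring: percent growth, with anything below 10 considered active.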 Values without a mark were called inactive. The source made the active and inactive calls.

In PubChem BioAssay (NCI) one finds growth data, which are given here for 18 compounds.

Regarding `CN(C)C(=O)Oc1ccc(Br)cc1`, the growth in [1] is 105%; in [2], 109%; in assay [3], 89%; in assay [4], 107%; in assay [5], 98.3%; in [6], 97.1%. In addition, the growth was 98.8% in assay [7], 113% in assay [8], 96.4% in assay [9] and 104% in assay [10].

As to `CC(=O)C(c1c(O)c2ccccc2oc1=O)c1cc(=O)oc2c1ccc1ccccc12` (stereo not given), the growth in [1] was 101%; in assay [2] it was 109%; in [3], 67.8%; in [4], 90.7%; in [5], 91.5%; in [6], 85.7%. The growth in assay [7] was 96.5%; in assay [8], 91.1%; in assay [9], 96.6%; in assay [10], 110%.

For the compound `CCCCCN(CCCCC)CC(O)c1cc(Cl)ccc1OC` (stereo not given), the growth is 31.3% in assay [1]; 11.8% in [2]; 84.8% in assay [3]; 56.7% in assay [4]; 38.3% in assay [5]; 24.5% in assay [6]. The growth in assay [7] is 37.7%; in assay [8] it was 62.3%; in assay [9], 14.5%; in [10], 51.7%.

Regarding `C=CC12CCN(CC1)C(C(O)c1ccnc3ccc(OC)cc13)C2` (stereo not given), the growth was 66.1% in assay [1]; 11.9% in assay [2]; 52.7% in assay [3]; 98.5% in assay [4]; 80.6% in assay [5]; 66% in assay [6]. Moreover, the growth in assay [7] is 53.1%; in assay [8], 92.8%; in assay [9] it was 89%; in [10], 85.1%.

For the compound `O=C(c1ccccc1O)c1[nH]c(Cl)c(Cl)c1-n1c(C(=O)c2ccccc2O)cc(Cl)c1Cl`, the growth was 9.94% (active) in assay [1]; 4.28% (active) in assay [2]; -1.42% (active) in [3]; 9.34% (active) in [4]; -11.8% (active) in assay [5]; -13.4% (active) in assay [6]. Also, the growth is -77.9% (active) in assay [7], -22% (active) in [8], 10.5% in assay [9] and 14.2% in assay [10].

On to `CC[C@H](C)[C@H](NC(=O)c1nccn1C)C(=O)N(C)[C@H](C[C@@H](OC(C)=O)c1nc(C(=O)N[C@@H](Cc2ccccc2)C[C@H](C)C(=O)OC)cs1)C(C)C`, for which the growth in assay [1] is 10.5%; in assay [2], -6.75% (active); in assay [3], 15.8%; in [4], 37.3%; in [5], 9.94% (active); in assay [6], 25.2%. Besides, the growth in assay [7] is -0.799% (active); in assay [8] it was 55.7%; in assay [9] it was 17.6%; in [10] it was 51.2%.

In the case of `C[C@@]12CC[C@@H](O)C[C@@H]1CC[C@H]1[C@H]2CC[C@@]2(C)[C@H](c3ccc(=O)oc3)CC[C@@]12O`, the growth in assay [1] is -79.7% (active); in [2], -67.5% (active); in assay [3] it was -85% (active); in assay [4], -99.8% (active); in assay [5], -81.3% (active); in assay [6], -22.5% (active). The growth in assay [7] is -68.6% (active); in assay [8] it was -71% (active); in assay [9], -74.9% (active); in assay [10] it was -43% (active).

Regarding `CC[C@H](C)[C@H](NC(=O)c1ccccn1)C(=O)N(C)[C@H](C[C@@H](OC(C)=O)c1nc(C(=O)N[C@@H](Cc2ccccc2)C[C@H](C)C(=O)OC)cs1)C(C)C`, the growth in [1] is 13.5%; in assay [2] it was 2.48% (active); in [3], 5.57% (active); in assay [4] it was 52.4%; in assay [5], 16.1%; in assay [6], 24.5%. For the same compound, the growth was -22.6% (active) in [7], 13.1% in assay [8], 29.1% in [9] and 53.2% in assay [10].

Turning to `CC(C)(C)N1CC1C#N` (stereo not given), the growth was 99.6% in [1]; 105% in assay [2]; 98.3% in assay [3]; 97.2% in assay [4]; 100% in assay [5]; 103% in assay [6]. Moreover, the growth is 105% in assay [7], 104% in assay [8], 101% in assay [9] and 110% in assay [10].

For `ClCCN(CCCl)Cc1ccc(Nc2ccnc3cc(Cl)ccc23)cc1`, the growth in assay [1] is 48.2%; in assay [2] it was 10.2%; in assay [3] it was 45.1%; in assay [4] it was 60.8%; in [5] it was 22.4%; in [6], 47.3%. The growth in [7] was 54.2%; in [8], 26.8%; in assay [9], 20.1%; in assay [10], 67.1%.

For `CCOc1ccc(/C=C/[N+](=O)[O-])cc1`, the growth in [1] was 51.1%; in assay [2] it was 9.84% (active); in assay [3], 90.6%; in assay [4] it was 91.2%; in [5] it was 60.1%; in assay [6] it was 77.4%. For the same compound, the growth in assay [7] was 74.4%; in [8] it was 92.8%; in assay [9], 62.9%; in assay [10], 110%.

For the compound `CC1CN1CCCCN1CC1C` (stereo not given), the growth was 103% in [1]; 87% in assay [2]; 81.1% in assay [3]; 109% in assay [4]; 104% in assay [5]; 95% in assay [6]. For the same compound, the growth in assay [7] was 107%; in assay [8], 113%; in [9], 101%; in [10], 100%.

With `O=C(N/N=C/c1ccc(N(CCCl)CCCl)cc1)c1cccc2ccccc12`, the growth in [1] was 56.1%; in assay [2] it was 39.4%; in assay [3], 76.7%; in [4] it was 80.6%; in assay [5], 60.9%; in assay [6], 61.5%. Besides, the growth in [7] was 70.6%; in assay [8], 46.5%; in [9] it was 61.3%; in assay [10] it was 83%.

For `Nc1c(F)cc(-c2nc3cc(F)ccc3[se]2)cc1F`, the growth in assay [1] is 22%; in [2], 46.4%; in assay [3], 92.2%; in assay [4], 104%; in [5], 93.6%; in [6], 72.1%. Further, the growth is 56.1% in [7], 66.5% in assay [8], 89.3% in [9] and 116% in assay [10].

Regarding `COC(=O)[C@@H](C)C[C@H](Cc1ccccc1)NC(=O)c1nc([C@@H](C[C@H](C(C)C)N(C)C(=O)[C@@H](NC(=O)[C@H]2CCCN2C)C(C)C)OC(C)=O)sc1C`, the growth in assay [1] is 13.4%; in assay [2], 2.1% (active); in assay [3], 51.2%; in assay [4], 42%; in assay [5] it was 5.39% (active); in assay [6], 17.2%. The growth in [7] is -20.7% (active); in assay [8], 46.6%; in assay [9], 25.6%; in assay [10], 65.6%.

`Clc1ccc2nnnn2n1`: the growth in assay [1] was 24.7%; in assay [2], 12.9%; in [3] it was 80.3%; in assay [4] it was 91.7%; in [5] it was 34.4%; in assay [6] it was 25.7%. Further, the growth in [7] is 30.2%; in assay [8], 45.4%; in assay [9], 16.3%; in assay [10] it was 51.9%.

`O=C(O)CNC(=O)C(Cl)(Cl)Cl`: the growth in [1] was 96%; in assay [2], 97.1%; in assay [3] it was 85.1%; in [4] it was 100%; in assay [5], 84.8%; in [6], 91.6%. For the same compound, the growth in assay [7] is 99%; in assay [8] it was 102%; in [9], 99%; in [10], 96.6%.

As for `O=P(Oc1ccc(Cl)cc1)(N1CC1)N1CC1`, the growth in assay [1] is 88.7%; in [2], 72.5%; in assay [3], 74.2%; in assay [4], 91%; in assay [5], 82.6%; in [6] it was 76.1%. The growth in assay [7] is 86.2%; in assay [8], 58%; in [9], 83.1%; in assay [10], 98.3%.
